# An excerpt weighted towards active compounds, which were near 3.7% of everything screened.
# BJeLR lethal: MLPCN primary cell-based screen for lethality selective to Ras in HRASV12 cells. BJeLR (HRASV12) viability, CellTiter-Glo ATP luminescence, 48 h. inhibition, % (concentration not given with the values). hit rate 0.17% among 300,000; in the data active = inhibition above about 50%; inconclusive = no clear call, values can overlap the other calls
# Vc quorum ag-1: inducers of Vibrio cholerae quorum light production without autoinducers, primary screen, BH1578 luxS cqsA deficient, single point. V. cholerae BH1578 lux reporter, luminescence, 6 h. activation, % at 18.7 µM. hit rate 0.16% among 350,000. AID 588436, 2011; in the data active = activation mostly above about 9.7%, no sharp cut-off; inconclusive = no clear call, values can overlap the other calls; inactive = mostly below about 3.7%
# Anthrax LF prot: Bacillus anthracis LF protease inhibitors, primary screen, biochemical, multiplex microsphere, MLPCN library | AID 588501, 2011 | multiplex microsphere protease cleavage assay | inhibition, % at 10 µM | hit rate 0.12% among 360,000
# BoNT-A LC inh2: BoNT/A light chain protease inhibitors, primary screen, biochemical, flow cytometry, MLPCN library. Botulinum neurotoxin type A light chain protease (Clostridium botulinum A str. ATCC 3502). multiplex microsphere protease substrate cleavage. inhibition, % at 10 µM. hit rate 0.17% among 360,000
# BoNT-F LC inh: BoNT/F light chain protease inhibitors, primary screen, biochemical, flow cytometry, MLPCN library; hit rate 0.22% among 360,000; AID 588497, 2011; Multiplex microsphere protease cleavage assay; Botulinum neurotoxin type F light chain protease (Clostridium botulinum); inhibition, % at 10 µM; in the data active = inhibition above about 35%, passing the limit was not always enough; inconclusive = no clear call, values can overlap the other calls
# Bead autofluor: counter-screen for toxin protease inhibitors: compound fluorescence. compound autofluorescence counterscreen, microsphere flow cytometry; active compounds read high. fluorescence intensity (concentration not given with the values). hit rate 3.1% among 360,000. AID 624483; in the data active = fluorescence intensity above about 16000; inconclusive = no clear call, values can overlap the other calls
# Vc quorum ag-2: V. cholerae lux activation without autoinducers – BH1578 luxS cqsA deficient, cherry-pick, plate reader, dose response; shares compounds with Vc quorum ag-1; activation, % at 50 µM; V. cholerae BH1578 lux reporter, luminescence, 6 h; 620 tested, under 10 active; call rule not given here
# HeLa 24h tox: HeLa cell cytotoxicity, dose response, cytotoxicity control, 24 h, dry powder; AID 624140, 2012; HeLa viability, CellTiter-Glo ATP luminescence; shares compounds with Vc quorum ag-1; activity change, negative = cytotoxicity, % at 35 µM; 25 tested, under 10 active;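 active = signal drop with fitted half-maximal concentration at or below twice the highest valid dose; inconclusive = flat curve with 30 to 70% loss, or poor fit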
# A number is an active result; n = inactive; u = inconclusive; x = no result given; + = active, no number. Rule as the data show it, unless noted: active = inhibition above about 30%; inconclusive = no clear call, values can overlap the other calls; inactive = below that.
SMILES,BJeLR lethal,Vc quorum ag-1,Anthrax LF prot,BoNT-A LC inh2,BoNT-F LC inh,Bead autofluor,Vc quorum ag-2,others
Cc1noc(C)c1S(=O)(=O)N1CCCC(C(=O)NCCC2=CCCCC2)C1 (configuration not stated),n,20,n,n,n,n,n,
COCCNC(=O)C1(C)CCCN(C(=O)c2cccc(OC(F)(F)F)c2)C1 (configuration not stated),x,n,n,n,n,n,x,
CC(O)(c1cccnc1)c1nc(-c2cccc3cccnc23)cs1 (configuration not stated),x,n,n,n,n,n,x,
Clc1ccc2c(NCc3ccccc3)ccnc2c1,n,n,n,n,n,n,x,
O=C(NC1CCN(Cc2ccccc2)CC1)c1ccc(S(=O)(=O)NCc2ccco2)cc1,n,n,n,n,n,n,x,
CC1CCCCC1NC(=O)COC(=O)c1ccccc1NC(=O)c1ccco1 (configuration not stated),n,21.3,n,n,n,n,n,
CN(Cc1ccccc1)C(=O)CSc1nc2ccccc2c(=O)n1Cc1ccco1,n,n,n,n,n,n,x,
COc1cc2c(cc1OC)C(c1ccccc1[N+](=O)[O-])=NCC2,x,x,n,n,n,n,x,
NS(=O)(=O)c1ccc(NC2=CC(=O)C(=O)c3ccccc32)cc1,n,n,n,n,n,n,x,
CCn1nnnc1NCc1cccn1C,n,n,n,n,n,n,x,HeLa 24h tox=n
COc1ccc([C@H]2C[C@@H](O)[C@H](n3cc(C4CC4)nn3)CN2C(=O)C2CCCCC2)cc1,x,n,n,n,n,n,x,
CC(=O)Nc1cccc(-c2cc(NC(C)=O)c3ncc(-c4ccc(C(C)=O)cc4)n3c2)c1,x,n,n,n,n,n,x,
N=c1c2c(n(Cc3ccc(F)cc3)c3c1CCC3)CCCC2,n,n,n,n,n,n,x,
CC(=O)c1cccc(NC(=O)C2Cc3c(-c4cccc(F)c4)ccnc3O2)c1 (configuration not stated),x,n,n,n,n,n,x,
CC(=O)NCCCNC(=S)NCCCN(Cc1ccc(Cl)cc1)c1ccc(Br)cn1,x,n,n,n,n,n,x,
CC(=O)c1ccc(S(=O)(=O)Nc2cccc(-c3ccc4nncn4n3)c2)cc1,n,23,n,n,n,n,n,
O=c1[nH]c2ccccc2n1Cc1ccc(Cl)cc1,n,16.7,n,n,n,n,n,
CCc1nc2ccccc2c(NC(=O)CN2CC(C)CC(C)C2)c1C (configuration not stated),n,n,n,n,n,n,x,
O=C(Nc1nccs1)C(NS(=O)(=O)c1ccc(Br)s1)c1ccccc1 (configuration not stated),n,25.0,n,n,n,n,n,
O[C@H]1C[C@H](c2ccccc2)N(Cc2cccs2)C[C@@H]1n1cc(C2CC2)nn1,x,n,n,n,n,n,x,
COC(=O)c1nc(-c2ccc(C)cc2)[nH]c1C(C)(C)C,x,x,n,n,n,n,x,
CCN1CCN(c2nc3c(c(=O)[nH]c(=O)n3C)n2Cc2cccc(C)c2)CC1,x,n,n,n,n,n,x,
O=C(Nc1nnc(C2CC2)s1)c1cccc(S(=O)(=O)N2CCc3ccccc32)c1,n,n,n,n,n,n,n,
Fc1cccc(Cl)c1C1SCc2nc3ccccc3n21 (configuration not stated),x,x,n,n,n,n,x,
CCN(CC)c1ccc(CNc2nnnn2C)cc1,n,+,n,n,n,n,n,
O=C(CNC(=O)c1cccc(S(=O)(=O)N2CCc3ccccc32)c1)Nc1ccc(F)c(F)c1F,x,n,n,n,n,u,n,
O=C(CCNC(=O)c1ccc([N+](=O)[O-])cc1)Nc1cc(C(F)(F)F)ccc1N1CCOCC1,x,n,n,n,n,n,x,
Cc1ccc(S(=O)(=O)Nc2ccccc2F)cc1C(=O)NCCCN1CCCC1=O,n,n,n,n,n,22774,n,
